# Screening results from PubChem.
# In the library only some 9.9% were active in any assay of this set; here they are far more common.
# Tau fluor cs: counter-screen for tau fibril formation inhibitors. tau K18 P301L Alexa594 fluorescence, heparin fibrillization. Potency, µM (top dose mostly 57.7 µM), inactives show top-dose activity change, negative = decrease. hit rate 0.93% among 280,000. AID 1463; active = well fitted curve in the direction sought with a large enough effect; inconclusive = small, poorly fitted or top-dose-only effect, or another doubt; inactive = no such curve, though single readings can be large; an effect the other way counts as inactive or inconclusive; note: nearly all actives have a fitted effect of over 55% in size
#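 Human tau K18 P301L (15 uM unlabeled, 0.24 uM Alexa 594-labeled) in 100 mM sodium acetate pH 7 with 20 uM heparin, 6 hr at 37 C. ThT 30 uM added, 1 hr ambient; Alexa 594 FP and total fluorescence read at 555/632 nm.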
# HPGD inh: inhibitors of human 15-hydroxyprostaglandin dehydrogenase (HPGD); hit rate 4.3% among 150,000; AID 894; purified HPGD, NADH fluorescence kinetic, PGE2 substrate; P15428; Potency, µM, for inactives: at the top dose activity change, negative = inhibition, hits mostly inhibitors
# Target sequence (P15428 whole entry, looked up): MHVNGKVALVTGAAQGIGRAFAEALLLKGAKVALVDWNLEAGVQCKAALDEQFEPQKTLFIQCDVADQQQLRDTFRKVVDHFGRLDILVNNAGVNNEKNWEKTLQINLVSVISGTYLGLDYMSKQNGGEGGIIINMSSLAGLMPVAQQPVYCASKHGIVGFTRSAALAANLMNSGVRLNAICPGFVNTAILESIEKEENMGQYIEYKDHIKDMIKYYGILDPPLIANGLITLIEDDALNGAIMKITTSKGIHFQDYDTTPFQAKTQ
#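 20 nM HPGD preincubated 15 min at room temperature with compound in 50 mM Tris-HCl pH 8, 0.01% Tween 20. Started with 1 mM NAD+ and 30 uM prostaglandin E2; NADH fluorescence (360/450 nm) read 5 times over 30-s intervals, last minus first.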
# ALDH1A1 block: ALDH1A1 (human) enzyme inhibition | P00352 | Purified ALDH1A1, NADH fluorescence, propionaldehyde substrate | Potency, µM (top dose mostly 75.3 µM), without a hit: at the top dose activity, negative = inhibition, hits mostly inhibitors | hit rate 7.3% among 220,000 | AID 1030;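 note: plate controls were no enzyme wells and a reference inhibitor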
# Tau ThT inhib: inhibitors of human tau fibril formation, thioflavin T binding. P10636. recombinant tau K18 P301L (four-repeat tau fragment), heparin-induced fibrillization, ThT fluorescence. Potency, µM (top dose mostly 57.4 µM), without a hit: at the top dose activity, negative = inhibition, usual class: inhibitors. hit rate 2.1% among 270,000. AID 1460; active = well fitted curve in the direction sought with a large enough effect; inconclusive = small, poorly fitted or top-dose-only effect, or another doubt; inactive = no such curve, though single readings can be large; an effect the other way counts as inactive or inconclusive; note: nearly all actives have a fitted effect of over 55% in size
# Target sequence (P10636 561-689 P618L limits assumed): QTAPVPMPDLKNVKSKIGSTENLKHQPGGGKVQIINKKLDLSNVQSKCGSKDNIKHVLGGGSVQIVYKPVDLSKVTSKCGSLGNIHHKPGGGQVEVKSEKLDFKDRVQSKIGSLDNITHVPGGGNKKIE
#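 Recombinant human tau K18 fragment […] carrying P301L, 15 uM unlabeled plus 0.24 uM Alexa 594-labeled, was fibrillized with 20 uM heparin in 100 mM sodium acetate pH 7 for 6 hr at 37 C; 30 uM ThT fluorescence read after 1 hr.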
# JMJD2E inh: JMJD2E (human) inhibition | B2RXH2 | JMJD2E catalytic domain, FDH-coupled NADH fluorescence (FDH is formaldehyde dehydrogenase) | Potency, µM (series often up to 57.1 µM), for the others: at the highest dose activity change, negative = inhibition, most hits filed as inhibitors | hit rate 1.6% among 230,000 | AID 2147;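 note: 0% = wells with enzyme and -100% = buffer wells without enzyme; nearly all actives have a fitted effect of over 50% in size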
# Target sequence (B2RXH2 1-337 limits assumed): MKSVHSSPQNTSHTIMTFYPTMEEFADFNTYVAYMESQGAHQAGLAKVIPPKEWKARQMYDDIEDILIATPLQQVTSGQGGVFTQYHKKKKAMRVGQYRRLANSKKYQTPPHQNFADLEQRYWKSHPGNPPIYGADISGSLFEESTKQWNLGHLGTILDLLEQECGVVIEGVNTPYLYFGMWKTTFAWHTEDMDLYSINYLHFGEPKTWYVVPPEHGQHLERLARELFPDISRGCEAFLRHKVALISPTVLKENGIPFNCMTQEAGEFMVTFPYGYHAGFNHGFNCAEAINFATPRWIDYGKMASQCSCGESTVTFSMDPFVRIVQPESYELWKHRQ
# Tau fibril FP: inhibitors of human tau fibril formation. P10636. K18 P301L tau heparin fibrillization, Alexa594 FP, 6 h. Potency, µM (doses to about 57.7 µM), without a hit: top-dose activity, negative = inhibition, most hits filed as inhibitors. hit rate 0.39% among 280,000. AID 1468; active = well fitted curve in the direction sought with a large enough effect; inconclusive = small, poorly fitted or top-dose-only effect, or another doubt; inactive = no such curve, though single readings can be large; an effect the other way counts as inactive or inconclusive; note: nearly all actives have a fitted effect of over 55% in size
#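 Human K18 P301L fragment (15 uM unlabeled plus 0.24 uM Alexa 594-labeled) in 100 mM sodium acetate pH 7 with compound, aggregation induced by 20 uM heparin for 6 hr at 37 C. ThT (30 uM) added for 1 hr, then Alexa 594 FP read.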
# * marks the source's active call; other numbers are inactive results; ? = inconclusive; / = no result given; [ ] = dose if it differs, or a comment. Unless noted, calls come from the whole dose curve; as a rule, active = well fitted inhibition curve with a large enough effect (not every such curve was filed as active); inconclusive = small, poorly fitted or top-dose-only effect, or another doubt; inactive = no such curve, though single readings can be large or run the other way. Unless noted, % is set by controls: 0 for no effect and ±100 for the full control effect; potency is the fitted concentration of half-maximal effect.
SMILES,Tau fluor cs,HPGD inh,ALDH1A1 block,Tau ThT inhib,JMJD2E inh,Tau fibril FP
COc1ccc(C(=O)N2CCCC(CCC(=O)NCc3ccc(F)c(F)c3)C2)o1 (stereo not given),-7%,/,16µM*,-5%,3%,3%
COc1cccc(C2CC(c3ccccc3OC)n3ncnc3N2)c1 (stereo not given),4%,-15%,14%,5%,3%,-3%
Cc1ccc(-c2nnc(SCC(=O)NCc3ccccc3)o2)cc1,-6%,/,/,3%,/,-13%
O=C(c1cc2cc(Br)cc(Br)c2oc1=O)N1CCCc2ccccc21,-7%,-15%,?,3%,-7%,?
Cc1cc(C)c2cc(C(c3nnnn3C3CCCC3)N3CCOCC3)c(=O)[nH]c2c1 (stereo not given),-7%,?,14µM*,?,?,?
COc1ccc(N(C)S(=O)(=O)c2cccc(C(=O)NCc3ccc4c(c3)OCO4)c2)cc1,?,/,-8%,-3%,-5%,-9%
CCn1c(=O)c2c(n3c(=S)[nH]nc13)-c1ccccc1CC21CCCCC1,?,/,22µM*,?,-2%,-1%
O=C(CNc1ccccc1)N/N=C/c1ccc2c(c1)OCO2,-13%,-15%,-5%,?,-11%,6%
COc1ccccc1NC(=O)c1cc2ccccc2o/c1=N\O,-11%,22µM*,?,?,-3%,6%
Cc1cc(C)n(CCc2nc(-c3ccc(F)cc3)cs2)n1,10%,25µM*,3%,10%,-1%,3%
Cc1occc1C(=O)NNC1=CC(=O)CC(C)(C)C1,5%,-17%,10%,3%,5%,12%
COc1ccc(C(=O)/C(=C/O)N=Nc2ccc(F)cc2)cc1,-29%,/,4µM*,28µM*,8%,-9%
COc1ccc(S(=O)(=O)N2CC(O)CC2C(=O)OCc2nc3sc(C)c(C)c3c(=O)[nH]2)cc1 (stereo not given),-11%,-5%,?,-15%,3%,-5%
O=C(N/N=C/c1ccc(F)cc1)c1ccccc1,-5%,/,8%,-2%,3%,-3%
CSc1ncc(C(=O)Nc2cccc(Cl)c2C)c(-c2ccccc2)n1,-14%,/,/,-1%,/,-4%
Cn1c(SCC(=O)Nc2ccccc2)nnc1-c1ccccc1,2%,/,/,-4%,/,-3%
COC(=O)c1ccc2c(=O)n(CCN3CCOCC3)c(SCC(=O)C(C)(C)C)nc2c1,-9%,-9%,13µM*,-2%,0%,0%
CC(Oc1ccccc1)C(=O)Nc1cccc(-c2nc3ccccc3[nH]2)c1 (stereo not given),-5%,/,7%,-10%,1%,-1%
N=C(c1ccc2ccccc2c1)c1ccccc1Cc1ccccc1,/,-11%,3%[13.5 µM],/,/,/
COc1ccc(-c2nc3ccccc3c(=O)n2CCOc2cc(C)ccc2C)cc1,-11%,?,?,2%,?,?
Cc1ccccc1OCc1n[nH]c(=S)n1Cc1ccccc1,-13%,14µM*,-13%,-7%,6%,3%
O=c1c(-c2cc(F)cc(F)c2)nc2cnc(N3CCNCC3)nc2n1CCc1ccccc1,/,-29%,?,/,/,/
CCOC(=O)c1cnn(-c2ccc(C(=O)Nc3ccc(C(C)=O)cc3)cc2)c1N,-15%,/,/,?,/,-6%
CCC1=C2CC[C@H]3C(=O)N(C)C(=O)[C@H]3[C@H]2[C@@]2(Cc3ccccc3)C(=NCC3CC3)OC(=O)N2C1=O,-2%,-5%,?,-5%,-1%,-1%
COc1ccc(N2CSC3=C(C#N)C(c4cccc(OC)c4OC)CC(=O)N3C2)cc1 (stereo not given),-25%,8.9µM*,13µM*,18µM*,?,?
SMILES,Tau fluor cs,HPGD inh,ALDH1A1 block,Tau ThT inhib,JMJD2E inh,Tau fibril FP
CCN(CC)C(=O)c1cc([N+](=O)[O-])cc2c1-c1ccc([N+](=O)[O-])cc1C2=C(C#N)C#N,?,/,/,32µM*,?,?
Cc1ccn2c(Nc3ccc4c(c3)OCCO4)c(-c3ccc(C)o3)nc2c1,?,/,/,?,/,10%
Fc1ccccc1OCCSc1nnnn1-c1ccccc1,-3%,16µM*,1.9µM*,3%,0%,3%
COCCCn1c(SCC(=O)NC2CCCC2)nnc1-c1ccco1,4%,-14%,13µM*,-9%,-6%,9%
COc1ccc(CNC(=O)C(CC(C)C)NS(=O)(=O)c2ccc3c(c2)oc(=O)n3C)cc1 (stereo not given),-1%,/,/,0%,/,-1%
COc1ccccc1NS(=O)(=O)c1cccc(C(=O)N/N=C(\C)c2ccc3c(c2)OCCO3)c1,-12%,-9%,25µM*,-6%,1%,0%
Cc1cc(C)n2nc(C(=O)NNC(=O)c3ccccc3)nc2n1,4%,/,-1%,1%,7%,-2%
COc1cc(O)cc2cc3c(c(O)c12)C(=O)CC(C)(O)O3 (stereo not given),?,/,/,25µM*,?,-14%
CCN(CC)c1ccc(NC(=O)CCS(=O)(=O)c2cccc3nsnc23)c(C)c1,-10%,/,28µM*,?,-4%,?
C[C@@H]1Cc2c(O)c(O)cc(O)c2C(=O)O1,-21%,/,/,32µM*,2µM*,25µM*
COc1ccc(-n2c3c(cc(-c4nc(-c5ccc(Cl)cc5)cs4)c2=O)C(=O)CC(C)(C)C3)cc1,-21%,/,/,-8%,/,?
NC(=S)N=Nc1c(O)n(Cc2ccc(Br)cc2)c2ccccc12,-22%,-5%,3.5µM*,-3%,6%,-14%
CC1=C/C(=N\NC(=S)Nc2cccnc2)CC(C)(C)C1,-1%,/,12µM*,1%,1%,9%
COc1cccc(Cn2cnc3c2c(=O)n(C)c(=O)n3C)c1,-5%,/,/,0%,/,-5%
CCn1c(CNC(C)=O)nnc1SCC(=O)c1ccc(Br)cc1,9%,?,15µM*,-12%,-10%,1%
CN(C)c1ccc(C2N(c3ccc(F)cc3)C(=O)C3CCCN32)cc1 (stereo not given),-7%,-25%,0.63µM*,-6%,-15%,0%
O=C(CSc1ccc(-c2cccs2)nn1)Nc1cccc(F)c1,?,/,/,-16%,/,?
COc1ccc2cc(C(c3nnnn3C3CCCC3)N3CCc4ccccc4C3)c(=O)[nH]c2c1 (stereo not given),-20%,?,18µM*,28µM*,?,?
CC(C)(C)c1ccc(-c2nnc(SCC(=O)NC3CCS(=O)(=O)C3)n2N)cc1 (stereo not given),9%,/,?,4%,-11%,-1%
Cc1ccc(CNC(=O)c2sc3nc(C)cc(C)c3c2-n2cccc2)cc1,7%,/,/,8%,/,?
CCOc1ccc(S(=O)(=O)N(CC(=O)NCCSc2ccccc2)c2ccccc2)cc1,2%,/,/,5%,/,?
C=CCn1c(SCc2cc(C(C)=O)ccc2OCC)nc2ccccc2c1=O,-6%,-12%,2.2µM*,-11%,-14%,9%
COc1ccc(/C=C(\NC(=O)c2ccc(C)cc2)C(=O)Nc2c(C)n(C)n(-c3ccccc3)c2=O)cc1,4%,/,4%,2%,-28%,12%
C=CCC1(C)OC=Cc2nc3cc(Cl)c(Cl)cc3nc21 (stereo not given),-12%[11.6 µM],/,?,-11%[11.5 µM],/,1%[11.6 µM]
CC(=O)O[C@]1(C(C)=O)CC[C@@H]2[C@@H]3C=C(Cl)C4=CC(=O)[C@H]5C[C@@H]5[C@]4(C)[C@H]3CC[C@]21C,/,0%,5%[20.9 µM],/,4%[25.5 µM],/
